“And” between values parts separate entries of the source, which are not always exact repeats. Identical values can stand only once. Records with an inconclusive call do not appear. Some structures have more than one record in an assay (separate samples or runs), and their calls can disagree. The source made the active and inactive calls. The call rests on the fitted dose curve; in most records, active means well fitted curve in the direction sought with a large enough effect in the repeat runs; inconclusive means weak or mixed curves; inactive means no such curve, though single readings can be large; an effect the other way counts as inactive or inconclusive.
Key:
[1] = Human pregnane X receptor (PXR) small molecule agonists, qHTS cell viability counter screen (AID 1346977); further: nearly all actives have a fitted effect of over 50% in size; further: potency means the concentration at half of the fitted maximal effect
Outline: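 Tox21 qHTS format; PXR-Luc HepG2, 2,000/well, charcoal-stripped FBS 5%. Cpd exposure 24hr. Read: CellTiter-Fluor fluorescence, multiplexed with luciferase.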

[2] = Caspase-3/7 induction in CHO-K1 cells by small molecules, qHTS assay (AID 1346980); further: nearly all actives have a fitted effect of over 15% in size
Outline: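 Wild-type cells were seeded at 1,500 per well and settled 5 hr at 37 C, 5% CO2, then exposed to DMSO-dissolved compounds for 17 hr. Caspase-Glo 3/7 reagent was added, and luminescence was read after 30min at room temperature.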

[3] = Caspase-3/7 induction in HepG2 cells by small molecules, qHTS cell viability counter screen (AID 1346981); further: nearly all actives have a fitted effect of over 30% in size; further: potency means the concentration at half of the fitted maximal effect
Outline: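 Counter screen for cytotoxicity: HepG2 exposed 16 hr to compounds, then CellTiter-Fluor viability signal (fluorescence, 1 hr reagent incubation).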

[4] = molecular target: Nuclear receptor subfamily 1 group I member 2 (Homo sapiens) (UniProt O75469); test: Human pregnane X receptor (PXR) small molecule agonists, qHTS assay (AID 1346982); further: nearly all actives have a fitted effect of over 35% in size; further: potency means the concentration at half of the fitted maximal effect
Outline: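 Luminescence (ONE-Glo, 30 min RT) after 24 hr compound exposure of PXR-Luc HepG2 cells; cells rested 5 hr post-plating in 5% charcoal-stripped FBS medium.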

[5] = molecular target: Nuclear receptor subfamily 1 group I member 2 (Homo sapiens) (UniProt O75469); test: CYP3A4 induction through human pregnane X receptor (PXR) by small molecules, qHTS assay (AID 1346984); further: nearly all actives have a fitted effect of over 40% in size
Outline: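 DPX-2 reporter cells; 24h cpd, 37C; Luciferin-IPA 3uM final x3h; One-Glo 30 min RT; lumi read.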

[6] = molecular target: Nuclear receptor subfamily 1 group I member 2 (Homo sapiens) (UniProt O75469); test: Human pregnane X receptor (PXR) activation by small molecules, qHTS assay (AID 1346985); further: nearly all actives have a fitted effect of over 40% in size; further: potency means the concentration at half of the fitted maximal effect
Outline: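 DPX-2 cells (HepG2 co-transfected with a PXR response element and a CYP3A4-promoter luciferase construct) were seeded at 2,000 per well, rested 5 hr at 37C, then exposed to DMSO-dissolved compounds for 24 hr. Activation was read as luciferase luminescence.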

[7] = molecular target: Cytochrome P450 2D6 (Homo sapiens) (UniProt P10635); test: Cytochrome P450 Family 2 Subfamily D Member 6 (CYP2D6) small molecule antagonists: luciferase reporter qHTS assay (AID 1671196); further: nearly all actives have a fitted effect of over 50% in size; further: potency means the concentration at half of the fitted maximal effect
Outline: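 Inhibition of CYP2D6 was gauged by loss of luminescence, since light produced tracks the luciferin generated from a proluciferin substrate. A 10 min room-temperature preincubation preceded 1 h NADPH-supported turnover.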

[8] = molecular target: Cytochrome P450 2C19 (Homo sapiens) (UniProt P33261); test: Cytochrome P450 Family 2 Subfamily C Member 19 (CYP2C19) small molecule antagonists: luciferase reporter qHTS assay (AID 1671197); further: nearly all actives have a fitted effect of over 65% in size; further: potency means the concentration at half of the fitted maximal effect
Outline: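 Compounds were tested on CYP2C19 activity via proluciferin conversion to luciferin. The 37C, 1 h reaction followed NADPH addition; detection reagent stopped it.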

[9] = molecular target: Voltage-gated inwardly rectifying potassium channel KCNH2 (Homo sapiens) (UniProt Q12809); test: Human Ether-a-go-go-Related Gene (hERG) channel small molecule antagonists: fluorescence cell-based qHTS assay (AID 1671200); further: nearly all actives have a fitted effect of over 50% in size; further: potency means the concentration at half of the fitted maximal effect
Outline: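 Kinetic two-minute fluorescence traces, sampled at 1 s, were collected following thallium stimulus of U2OS cells (1000 per well) that had been cultured overnight at 37 C and loaded with FluxOR II.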

[10] = Caspase-3/7 induction in HepG2 cells by small molecules, qHTS assay (AID 1346978); further: nearly all actives have a fitted effect of over 15% in size; further: potency means the concentration at half of the fitted maximal effect
Outline: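 Wild-type HepG2 cells (2,000/well) were settled 5 h at 37 C, 5% CO2, then exposed to compounds in DMSO for 17 h. Caspase-3/7 activity was read by luminescence 30 min after adding Caspase-Glo 3/7 reagent at room temperature.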

[11] = Caspase-3/7 induction in CHO-K1 cells by small molecules, qHTS cell viability counter screen (AID 1346979); further: nearly all actives have a fitted effect of over 35% in size; further: potency means the concentration at half of the fitted maximal effect
Outline: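 CellTiter-Fluor viability check, qHTS format: wild-type CHO-K1, 16hr compound treatment, 1hr reagent incubation, fluorescence read.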

[12] = molecular target: Cytochrome P450 1A2 (Homo sapiens) (UniProt P05177); test: Cytochrome P450 Family 1 Subfamily A Member 2 (CYP1A2) small molecule antagonists: luciferase reporter qHTS assay (AID 1671199); further: nearly all actives have a fitted effect of over 50% in size; further: potency means the concentration at half of the fitted maximal effect
Outline: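 Signal from luciferin formed by CYP1A2 from a proluciferin substrate is read as luminescence, expressed in relative luminescence units. Compounds sit with enzyme 10 min, NADPH-driven reaction runs 1 h, all at room temperature.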

[13] = molecular target: Cytochrome P450 3A4 (Homo sapiens) (UniProt P08684); test: Cytochrome P450 Family 3 Subfamily A Member 4 (CYP3A4) small molecule antagonists: luciferase reporter qHTS assay (AID 1671201); further: nearly all actives have a fitted effect of over 50% in size; further: potency means the concentration at half of the fitted maximal effect
Outline: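 Proluciferin-to-luciferin conversion by CYP3A4, NADPH-regenerated, 1 h RT; luminescence read as RLU. Ketoconazole as control.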

[14] = molecular target: Cytochrome P450 2C9 (Homo sapiens) (UniProt P11712); test: Cytochrome P450 Family 2 Subfamily C Member 9 (CYP2C9) small molecule antagonists: luciferase reporter qHTS assay (AID 1671198); further: nearly all actives have a fitted effect of over 50% in size; further: potency means the concentration at half of the fitted maximal effect
Outline: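 CYP2C9 activity was measured with a P450-Glo proluciferin substrate. Enzyme–substrate mix was held with compound for 10 min at room temperature, then NADPH regeneration solution was added for 1 h at 37C. Luciferin product was read as luminescence.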

[15] = molecular target: Nuclear receptor subfamily 1 group I member 2 (Rattus norvegicus) (UniProt Q9R1A7); test: Rat pregnane X receptor (rPXR) activation by small molecules, qHTS assay (AID 1346983); conditions: rPXR luciferase reporter cells, One-Glo luminescence, 24 h; max activation: stronger effect = higher value; further: potency means the concentration at half of the fitted maximal effect; nearly all actives have a fitted effect of over 20% in size
Outline: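 Cell-based rPXR luciferase reporter assay, 2,000 cells per well, rested 5hr at 37 C before compound addition in DMSO, then 24 hr at 37 C. One-Glo reagent was added and luminescence read after 30 min at room temperature.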

Measured: Potency

Chain of Cytochrome P450 2D6 (Homo sapiens) (P10635 whole entry, looked up): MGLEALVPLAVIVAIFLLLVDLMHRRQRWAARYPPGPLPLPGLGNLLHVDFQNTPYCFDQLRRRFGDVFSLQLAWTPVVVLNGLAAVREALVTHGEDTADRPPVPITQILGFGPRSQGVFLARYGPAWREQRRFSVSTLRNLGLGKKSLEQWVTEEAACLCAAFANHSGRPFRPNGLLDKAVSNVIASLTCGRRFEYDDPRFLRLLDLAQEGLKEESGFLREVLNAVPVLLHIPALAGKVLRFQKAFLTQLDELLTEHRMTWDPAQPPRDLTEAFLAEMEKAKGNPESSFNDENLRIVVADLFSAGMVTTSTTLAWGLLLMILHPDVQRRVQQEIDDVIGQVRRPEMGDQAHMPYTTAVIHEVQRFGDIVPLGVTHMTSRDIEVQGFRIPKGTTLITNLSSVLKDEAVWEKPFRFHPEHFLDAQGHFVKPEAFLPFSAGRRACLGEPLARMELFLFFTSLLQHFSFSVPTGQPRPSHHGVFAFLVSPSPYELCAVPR
Chain of Cytochrome P450 2C9 (Homo sapiens) (P11712 whole entry, looked up): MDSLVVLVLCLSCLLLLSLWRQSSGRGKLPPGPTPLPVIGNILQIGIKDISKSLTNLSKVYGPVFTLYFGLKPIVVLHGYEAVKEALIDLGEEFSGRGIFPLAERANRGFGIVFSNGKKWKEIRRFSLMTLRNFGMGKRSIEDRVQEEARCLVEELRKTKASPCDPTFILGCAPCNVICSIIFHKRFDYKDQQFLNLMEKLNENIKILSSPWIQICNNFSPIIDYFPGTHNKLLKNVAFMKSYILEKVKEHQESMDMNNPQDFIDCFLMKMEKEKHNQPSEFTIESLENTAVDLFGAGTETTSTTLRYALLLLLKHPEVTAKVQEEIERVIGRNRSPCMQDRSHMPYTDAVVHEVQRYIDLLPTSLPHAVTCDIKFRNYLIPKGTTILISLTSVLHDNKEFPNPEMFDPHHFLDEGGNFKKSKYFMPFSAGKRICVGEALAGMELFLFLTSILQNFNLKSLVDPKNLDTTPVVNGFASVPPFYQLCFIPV
Chain of Cytochrome P450 2C19 (Homo sapiens) (P33261 whole entry, looked up): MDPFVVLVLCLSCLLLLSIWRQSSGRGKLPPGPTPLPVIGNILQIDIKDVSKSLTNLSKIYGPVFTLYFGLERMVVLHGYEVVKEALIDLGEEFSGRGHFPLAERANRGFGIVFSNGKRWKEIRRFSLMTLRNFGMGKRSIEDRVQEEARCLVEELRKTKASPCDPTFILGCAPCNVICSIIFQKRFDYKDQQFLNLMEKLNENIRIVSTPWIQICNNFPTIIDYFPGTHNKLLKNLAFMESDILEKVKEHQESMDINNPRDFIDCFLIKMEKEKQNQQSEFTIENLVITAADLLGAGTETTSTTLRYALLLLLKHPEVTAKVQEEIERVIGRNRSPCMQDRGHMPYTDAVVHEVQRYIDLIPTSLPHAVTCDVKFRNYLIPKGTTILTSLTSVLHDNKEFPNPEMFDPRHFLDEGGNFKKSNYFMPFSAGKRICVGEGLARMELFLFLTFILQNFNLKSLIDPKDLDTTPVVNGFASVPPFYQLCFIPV
Chain of Cytochrome P450 1A2 (Homo sapiens) (P05177 whole entry, looked up): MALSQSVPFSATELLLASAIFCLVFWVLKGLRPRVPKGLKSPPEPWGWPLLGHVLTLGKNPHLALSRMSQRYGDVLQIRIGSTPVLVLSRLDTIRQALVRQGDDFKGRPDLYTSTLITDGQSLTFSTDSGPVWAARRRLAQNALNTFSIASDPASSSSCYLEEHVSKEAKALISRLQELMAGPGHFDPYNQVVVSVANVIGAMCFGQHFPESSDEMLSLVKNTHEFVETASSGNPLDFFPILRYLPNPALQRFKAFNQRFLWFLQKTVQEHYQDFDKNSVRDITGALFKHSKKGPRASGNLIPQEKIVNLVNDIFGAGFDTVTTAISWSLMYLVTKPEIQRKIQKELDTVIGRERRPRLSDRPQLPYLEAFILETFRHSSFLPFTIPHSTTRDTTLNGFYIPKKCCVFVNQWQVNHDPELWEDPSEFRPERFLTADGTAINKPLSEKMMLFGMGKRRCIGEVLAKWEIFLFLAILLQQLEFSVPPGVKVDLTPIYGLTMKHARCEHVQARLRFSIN
Chain of Nuclear receptor subfamily 1 group I member 2 (Homo sapiens) (O75469 whole entry, looked up): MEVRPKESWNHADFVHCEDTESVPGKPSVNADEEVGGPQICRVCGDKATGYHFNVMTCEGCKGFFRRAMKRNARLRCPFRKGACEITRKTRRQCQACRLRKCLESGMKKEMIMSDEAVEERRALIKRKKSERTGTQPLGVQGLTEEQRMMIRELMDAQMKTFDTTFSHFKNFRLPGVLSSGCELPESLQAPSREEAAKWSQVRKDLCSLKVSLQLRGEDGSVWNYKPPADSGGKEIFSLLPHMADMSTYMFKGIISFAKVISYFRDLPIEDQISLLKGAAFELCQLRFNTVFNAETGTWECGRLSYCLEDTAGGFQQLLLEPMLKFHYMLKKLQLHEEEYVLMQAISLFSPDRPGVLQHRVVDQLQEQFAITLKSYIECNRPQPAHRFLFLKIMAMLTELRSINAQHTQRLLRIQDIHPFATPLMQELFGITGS
Chain of Voltage-gated inwardly rectifying potassium channel KCNH2 (Homo sapiens) (Q12809 whole entry, looked up): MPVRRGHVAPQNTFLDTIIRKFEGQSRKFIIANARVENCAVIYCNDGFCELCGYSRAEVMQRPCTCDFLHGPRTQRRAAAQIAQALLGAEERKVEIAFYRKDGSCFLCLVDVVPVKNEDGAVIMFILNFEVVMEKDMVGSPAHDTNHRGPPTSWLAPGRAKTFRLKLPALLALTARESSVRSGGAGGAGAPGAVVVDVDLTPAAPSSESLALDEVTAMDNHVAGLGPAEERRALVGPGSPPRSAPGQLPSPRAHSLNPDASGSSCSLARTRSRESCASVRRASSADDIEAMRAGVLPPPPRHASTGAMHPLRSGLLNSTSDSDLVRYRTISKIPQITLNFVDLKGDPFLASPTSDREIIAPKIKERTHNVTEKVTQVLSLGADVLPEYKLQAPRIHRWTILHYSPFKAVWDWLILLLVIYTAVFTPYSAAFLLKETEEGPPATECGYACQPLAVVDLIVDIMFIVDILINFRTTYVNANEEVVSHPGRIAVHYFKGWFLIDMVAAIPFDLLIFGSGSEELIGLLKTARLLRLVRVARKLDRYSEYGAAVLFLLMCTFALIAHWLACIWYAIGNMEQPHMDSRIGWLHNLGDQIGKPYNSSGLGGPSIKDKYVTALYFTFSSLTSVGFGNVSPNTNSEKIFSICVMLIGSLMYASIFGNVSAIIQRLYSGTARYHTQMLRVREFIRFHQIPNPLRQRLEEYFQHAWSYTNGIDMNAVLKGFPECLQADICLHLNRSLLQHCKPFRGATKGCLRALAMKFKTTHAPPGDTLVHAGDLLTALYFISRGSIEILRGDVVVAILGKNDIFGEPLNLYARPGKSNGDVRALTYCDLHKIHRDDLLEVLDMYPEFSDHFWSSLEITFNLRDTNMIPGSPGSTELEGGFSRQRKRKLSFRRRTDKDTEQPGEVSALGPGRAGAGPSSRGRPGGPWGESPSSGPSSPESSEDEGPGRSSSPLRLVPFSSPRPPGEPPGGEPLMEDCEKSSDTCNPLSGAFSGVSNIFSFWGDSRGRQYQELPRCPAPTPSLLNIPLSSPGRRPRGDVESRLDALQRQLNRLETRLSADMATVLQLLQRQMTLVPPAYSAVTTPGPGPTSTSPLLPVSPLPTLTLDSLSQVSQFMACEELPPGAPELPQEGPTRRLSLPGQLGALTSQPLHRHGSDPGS
Chain of Cytochrome P450 3A4 (Homo sapiens) (P08684 whole entry, looked up): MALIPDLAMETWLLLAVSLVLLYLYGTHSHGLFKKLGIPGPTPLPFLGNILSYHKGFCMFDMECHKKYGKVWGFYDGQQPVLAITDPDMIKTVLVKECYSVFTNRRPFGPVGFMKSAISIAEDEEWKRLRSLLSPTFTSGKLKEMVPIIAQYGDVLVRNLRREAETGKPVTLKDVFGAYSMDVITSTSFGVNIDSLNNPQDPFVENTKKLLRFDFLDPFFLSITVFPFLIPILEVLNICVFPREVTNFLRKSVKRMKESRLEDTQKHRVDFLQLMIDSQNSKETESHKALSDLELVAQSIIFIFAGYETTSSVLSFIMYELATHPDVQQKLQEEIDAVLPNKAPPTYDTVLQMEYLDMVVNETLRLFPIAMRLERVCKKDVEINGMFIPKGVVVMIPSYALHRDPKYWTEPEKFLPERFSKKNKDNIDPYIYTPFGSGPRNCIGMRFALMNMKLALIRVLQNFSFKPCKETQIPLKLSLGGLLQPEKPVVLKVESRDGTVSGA
Chain of Nuclear receptor subfamily 1 group I member 2 (Rattus norvegicus) (Q9R1A7 whole entry, looked up): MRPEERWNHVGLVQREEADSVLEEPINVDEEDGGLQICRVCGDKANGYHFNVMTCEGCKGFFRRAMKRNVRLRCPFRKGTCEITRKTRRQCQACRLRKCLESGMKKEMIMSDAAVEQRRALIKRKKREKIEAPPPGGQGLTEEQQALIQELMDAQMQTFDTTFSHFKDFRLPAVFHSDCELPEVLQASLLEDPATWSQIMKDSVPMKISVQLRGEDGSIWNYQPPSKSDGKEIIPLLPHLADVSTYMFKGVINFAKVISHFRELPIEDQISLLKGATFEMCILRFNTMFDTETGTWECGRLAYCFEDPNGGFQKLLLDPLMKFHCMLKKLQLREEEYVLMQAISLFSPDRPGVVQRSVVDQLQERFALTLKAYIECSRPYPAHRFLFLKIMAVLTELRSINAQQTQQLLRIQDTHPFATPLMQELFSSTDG

Clc1ccccc1C(c1ccccc1)(c1ccccc1)n1ccnc1
active: [1] 17.2 µM | [3] 48.6 µM | [4] 770 nM and 11.9 µM | [6] 3.98 µM | [7] 39.9 µM | [8] 3.99 µM and 2.45 µM | [9] 19.5 µM and 16.9 µM
inactive: [2] | [5]

C[n+]1ccn(Cc2ccccc2)c1
inactive: [10] | [11] | [2] | [3] | [8] | [12] | [13]
active: [4] 30.5 µM | [7] 31.6 µM

CCN(CCC#N)c1ccc(N=Nc2c(Cl)cc([N+](=O)[O-])cc2Cl)cc1
active: [11] 48.6 µM | [4] 12.2 µM
inactive: [10] | [2] | [7] | [8] | [13]

CC(C)(C)CC(C)(C)c1ccc(OCCOCC[N+](C)(C)Cc2ccccc2)cc1
79.6 µM (active) and inactive: [14]
inactive: [10] | [2] | [8] | [12] | [13]
active: [11] 61.1 µM | [3] 61.1 µM

Oc1ccc(N=Nc2ccccc2)cc1
active: [11] 61.9 µM | [3] 55.2 µM | [4] 34.8 µM | [8] 20.3 µM | [14] 36.1 µM | [13] 20.3 µM
inactive: [10] | [2]

c1ccc(CSCc2ccccc2)cc1
inactive: [1] | [2] | [3] | [13]
active: [4] 27.2 µM | [8] 2.82 µM | [14] 35.5 µM

C[C@@H](NCCCc1cccc(C(F)(F)F)c1)c1cccc2ccccc12
active: [7] 0.0389 µM | [8] 8.71 µM | [9] 10.7 µM
inactive: [5] | [14]

CCCC(=O)OC[C@@H](OC(=O)CCC)[C@@H](OC(=O)CCC)[C@H](Cn1c2nc(=O)[nH]c(=O)c-2nc2cc(C)c(C)cc21)OC(=O)CCC
inactive: [10] | [2] | [5] | [6] | [12]
active: [7] 8.71 µM | [8] 8.71 µM | [14] 13.8 µM

CCCCN(CCCC)c1ccc(C(=O)c2ccccc2C(=O)O)c(O)c1
active: [4] 61.7 µM | [14] 6.39 µM | [12] 63.9 µM
inactive: [7]

CCCCN1C(=O)[C@@H]([C@H](O)C2CCCCC2)NC(=O)C12CCN(Cc1ccc(Oc3ccc(C(=O)O)cc3)cc1)CC2
inactive: [2] | [4] | [7] | [14] | [12]
active: [11] 61.1 µM | [3] 30.6 µM | [9] 19.5 µM | [13] 17.8 µM

CCCCC(CC)COP(=O)(O)OCC(CC)CCCC (stereo not given)
inactive: [2] | [3] | [12] | [9] | [13]
active: [4] 61.3 µM and 54.5 µM | [7] 50.2 µM | [8] 31.8 µM and 31.7 µM

Cc1onc(-c2ccccc2Cl)c1C(=O)N[C@@H]1C(=O)N2[C@@H]1SC(C)(C)[C@@H]2C(=O)O
inactive: [11] | [2] | [3] | [9]

CC[C@@]1(O)C(=O)OCc2c1cc1n(c2=O)Cc2cc3c(CN(C)C)c(O)ccc3nc2-1
inactive: [4] | [5] | [6] | [8] | [14] | [12] | [9]
active: [10] 4.22 µM

CN(C)CCCOC1(Cc2ccccc2)CCCCCC1
inactive: [10] | [2] | [3] | [14] | [12]
active: [7] 1.55 µM

Nc1nc2ccccc2n1Cc1ccc(F)cc1
inactive: [10] | [2] | [14]
active: [4] 26.6 µM | [7] 0.692 µM | [8] 15.5 µM | [12] 24.5 µM

CC(C)OC(=O)c1cc2c(OCC(O)CNC(C)(C)C)cccc2[nH]1 (stereo not given)
inactive: [10] | [2] | [3] | [14] | [12]
active: [7] 13.8 µM

CCCC1O[C@@H]2C[C@H]3[C@@H]4CCC5=CC(=O)C=C[C@]5(C)[C@H]4[C@@H](O)C[C@]3(C)[C@]2(C(=O)CO)O1 (stereo not given in full)
39.9 µM (active) and inactive: [8]
inactive: [2] | [12] | [9]
active: [11] 61.2 µM and 61.1 µM | [15] 12.6 µM | [14] 39.9 µM and 35.6 µM

C[C@H]1[C@H]2CC[C@H]3[C@@H]4CC=C5C[C@@H](N(C)C)CC[C@]5(C)[C@H]4CC[C@]23CN1C
inactive: [10] | [2] | [3] | [8] | [14] | [12] | [9]

CCCCCCCCOC(=O)c1ccc(O)cc1
inactive: [2] | [3] | [9]
30.5 µM (active) and inactive: [4]
active: [10] 27.3 µM | [7] 56.2 µM and 39.9 µM | [8] 22.4 µM and 10 µM | [14] 31.6 µM and 35.6 µM

Cc1cc(=O)oc2cc(N(C)C)ccc12
active: [4] 48.6 µM | [8] 79.6 µM | [12] 6.33 µM | [13] 25.2 µM
inactive: [10] | [2] | [9]

Nc1ccc2c3c(cccc13)-c1ccccc1-2
active: [4] 27.6 µM | [8] 18 µM | [14] 32.1 µM | [13] 18 µM
inactive: [2] | [7] | [9]

From PubChem BioAssay (Tox21)
